The target in assay [1] is ATP-dependent 6-phosphofructokinase (Trypanosoma brucei brucei) (UniProt O15648). The experiment in a line: qHTS Assay to Find Inhibitors of T. brucei phosphofructokinase: hit validation (AID 492961).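 Note: luminescence reports ADP formed as PFK phosphorylates fructose-6-phosphate with ATP; % is set by controls: 0 for no effect and ±100 for the full control effect.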 The procedure, abridged: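 Percent activity derived from corrected luminescence, normalized between 0x and 1x enzyme controls, then fitted to concentration-response curves. Conditions: 1.25 nM PFK, 0.1 mM ATP, 0.5 mM F6P, 45 min RT.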
A general note: qHTS replaces the single test concentration by a dilution series.

Assay [2] can be described thus: qHTS profiling for inhibitors of Plasmodium falciparum proliferation (AID 504749).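 For activity, negative = inhibition: 0% = DMSO vehicle and full inhibition = artemisinin control.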 Note: nearly all actives have a fitted effect of over 60% in size. Note: potency is the fitted concentration of half-maximal effect. The settings on record: P. falciparum in erythrocytes, SYBR Green DNA, 72 h. In short, it runs like this: (§1)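 P. falciparum-infected erythrocytes (0.3% parasitemia, 2.5% hematocrit final) were exposed to compounds for 72 h at 37 C in 5% CO2, then lysed with SYBR Green buffer overnight at room temperature; parasite DNA fluorescence was normalized to artemisinin and DMSO controls.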

The test system of another assay is 3D7. The description is as above. As to conditions: P. falciparum in erythrocytes, SYBR Green DNA, 72 h; series mostly up to 28.7 µM. The procedure, abridged: as §1
A further assay relates to 7G8. Described as above. The settings on record: P. falciparum in erythrocytes, SYBR Green DNA, 72 h; series mostly up to 28.7 µM. In short, it runs like this: as §1
A further assay concerns AS120. Described as above. The settings on record: P. falciparum in erythrocytes, SYBR Green DNA, 72 h; series mostly up to 28.7 µM. In short, it runs like this: as §1
A further assay has as its system ATS189. Described as above. The settings on record: P. falciparum in erythrocytes, SYBR Green DNA, 72 h; series mostly up to 28.7 µM. The procedure, abridged:
as §1

For a further assay, the system named is CP185. Described as above. As to conditions: P. falciparum in erythrocytes, SYBR Green DNA, 72 h; series mostly up to 28.7 µM. In short, it runs like this: as §1
The test system of a further assay is CP191. Described as above. As to conditions: P. falciparum in erythrocytes, SYBR Green DNA, 72 h; series mostly up to 28.7 µM. In short, it runs like this:
as §1

Another assay deals with CP192. The assay is described as above. As to conditions: P. falciparum in erythrocytes, SYBR Green DNA, 72 h; series mostly up to 28.7 µM. In short, it runs like this: as §1
A further assay relates to CP194. The assay is described as above. The settings on record: P. falciparum in erythrocytes, SYBR Green DNA, 72 h; series mostly up to 28.7 µM. The procedure, abridged:
as §1

Another assay has as its system CP201. The description is as above. As to conditions: P. falciparum in erythrocytes, SYBR Green DNA, 72 h; series mostly up to 28.7 µM. In short, it runs like this: as §1
The next assay concerns CP203. The assay is described as above. The settings on record: P. falciparum in erythrocytes, SYBR Green DNA, 72 h; series mostly up to 28.7 µM. The procedure, abridged: as §1
For another assay, the system named is CP237. Described as above. As to conditions: P. falciparum in erythrocytes, SYBR Green DNA, 72 h; series mostly up to 28.7 µM. In short, it runs like this:
as §1

Another assay concerns CP238. The description is as above. The settings on record: P. falciparum in erythrocytes, SYBR Green DNA, 72 h; series mostly up to 28.7 µM. In short, it runs like this:
as §1

In another assay the test system is CP247. The assay is described as above. As to conditions: P. falciparum in erythrocytes, SYBR Green DNA, 72 h; series mostly up to 28.7 µM. The procedure, abridged:
as §1

The next assay concerns CP286. The assay is described as above. As to conditions: P. falciparum in erythrocytes, SYBR Green DNA, 72 h; series mostly up to 28.7 µM. The procedure, abridged:
as §1

The test system of another assay is DFO2036. The description is as above. The settings on record: P. falciparum in erythrocytes, SYBR Green DNA, 72 h; series mostly up to 28.7 µM. In short, it runs like this:
as §1

The subject of the next assay is DIV30. Described as above. The settings on record: P. falciparum in erythrocytes, SYBR Green DNA, 72 h; series mostly up to 28.7 µM. The procedure, abridged: as §1
The next assay relates to HB3. Described as above. As to conditions: P. falciparum in erythrocytes, SYBR Green DNA, 72 h; series mostly up to 28.7 µM. In short, it runs like this: as §1
Another assay deals with P94_40. The assay is described as above. The settings on record: P. falciparum in erythrocytes, SYBR Green DNA, 72 h; series mostly up to 28.7 µM. In short, it runs like this: as §1
Setting [3] is: at 28.7 µM (top of the series), parasite line A.
Where [4] appears, read: at 28.7 µM (top of the series), parasite line B.

Records with an inconclusive call do not appear. Unmarked numbers belong to inactive results. The source made the active and inactive calls. Calls come from the whole dose curve; as a rule, active = well fitted curve in the direction sought with a large enough effect; inconclusive = small, poorly fitted or top-dose-only effect, or another doubt; inactive = no such curve, though single readings can be large; an effect the other way counts as inactive or inconclusive.

ATP-dependent 6-phosphofructokinase (Trypanosoma brucei brucei), sequence (O15648 whole entry, looked up): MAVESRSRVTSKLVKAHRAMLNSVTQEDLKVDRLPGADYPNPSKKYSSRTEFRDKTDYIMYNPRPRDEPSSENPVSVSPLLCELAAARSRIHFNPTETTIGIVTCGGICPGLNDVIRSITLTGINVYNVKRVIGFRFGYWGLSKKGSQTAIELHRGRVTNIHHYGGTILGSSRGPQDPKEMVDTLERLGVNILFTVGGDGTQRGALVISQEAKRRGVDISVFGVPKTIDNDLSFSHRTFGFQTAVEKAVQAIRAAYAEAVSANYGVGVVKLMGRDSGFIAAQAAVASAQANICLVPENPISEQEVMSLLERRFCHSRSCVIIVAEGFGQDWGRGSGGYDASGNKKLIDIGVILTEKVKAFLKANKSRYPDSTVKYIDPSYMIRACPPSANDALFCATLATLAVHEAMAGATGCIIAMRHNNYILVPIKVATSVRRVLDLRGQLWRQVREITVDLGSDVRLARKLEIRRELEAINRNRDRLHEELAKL

Consider `CC(CCC(=O)O)C1CCC2C3C(=O)C[C@@H]4CC(=O)CC[C@@]4(C)C3CC(=O)[C@]12C` (stereo partly drawn), for which the Potency entry (in [1]; in the assay with 3D7; in the assay with 7G8; in the assay on AS120; in the assay with ATS189; in the assay with CP185) was “inactive” throughout. Further, the Potency entry with CP191, in the assay on CP192, in the assay on CP194, with CP201, in the assay on CP203 and in the assay with CP237 was “inactive” throughout. The Potency entry in the assay on CP238, in the assay with CP247, in the assay with CP286, with DFO2036, in the assay with DIV30 and with HB3 was “inactive” in each case. In the assay on P94_40, the Potency result is “inactive”. Besides, the results for the activity, negative = inhibition in assay [2] (setting [3]) and in [2] (setting [4]) were -3.83% and 1.51%, respectively.
Turning to `NCCCCC(N)C(=O)O` (stereo not drawn), the Potency result (in assay [1]; in the assay with 3D7; with 7G8; in the assay on AS120; in the assay on ATS189; in the assay with CP185) was “inactive” each time. For the same molecule, the Potency entry with CP191, in the assay with CP192, with CP194, in the assay on CP201, with CP203 and with CP237 was “inactive” each time. The Potency result in the assay with CP238, in the assay on CP247, in the assay on CP286, with DFO2036, in the assay on DIV30 and with HB3 was “inactive” each time. In the assay with P94_40, the Potency result is “inactive”. Moreover, the activity, negative = inhibition is -7.93% in assay [2] (setting [3]) and 13.6% in assay [2] (setting [4]).
With `CC(=O)OCC(=O)[C@@]1(O)CCC2C3C[C@H](C)C4=CC(=O)C=CC4(C)C3C(O)CC21C` (stereo partly drawn), the Potency result (in assay [1]; in the assay with 3D7; in the assay with 7G8; with AS120; in the assay with ATS189; in the assay with CP185) was “inactive” each time. Further, the Potency entry in the assay with CP191, in the assay on CP192, in the assay on CP194, with CP201, with CP203 and in the assay with CP237 was “inactive” each time. Also, the Potency result in the assay on CP238, in the assay on CP247, in the assay with CP286, in the assay on DFO2036, in the assay with DIV30 and in the assay with HB3 was “inactive” in each case. Besides, the Potency result with P94_40 was “inactive”. The activity, negative = inhibition in assay [2] (setting [3]) is 2.49%; in assay [2] (setting [4]) it was 4.17%.
For `NC(=O)OC[C@@H]1[C@H](NC(=O)/C(=N/OCC(=O)O)c2csc(N)n2)C(=O)N1S(=O)(=O)O`, the Potency entry (in assay [1]; with 3D7; in the assay on 7G8; in the assay on AS120; in the assay with ATS189; with CP185) was “inactive” each time. Moreover, the Potency result in the assay on CP191, in the assay on CP192, with CP194, with CP201, in the assay with CP203 and with CP237 was “inactive” throughout. In addition, the Potency result in the assay on CP238, with CP247, in the assay on CP286, in the assay with DFO2036, in the assay on DIV30 and in the assay on HB3 was “inactive” each time. In addition, in the assay on P94_40, the Potency result was “inactive”. For the same molecule, the activity, negative = inhibition in assay [2] (setting [3]) was -1.72%; in assay [2] (setting [4]), 1.04%.
In the case of `CN(C)CC/C=C1\c2ccccc2COc2ccc(CC(=O)O)cc21`, the Potency entry (in assay [1]; in the assay with 3D7; in the assay on 7G8; in the assay on AS120; with ATS189; in the assay on CP185) was “inactive” each time. The Potency entry in the assay with CP191, in the assay on CP192, with CP194, in the assay on CP201, in the assay with CP203 and with CP237 was “inactive” in each case. Besides, the Potency entry in the assay on CP238, in the assay with CP247, in the assay with CP286, in the assay with DFO2036, in the assay with DIV30 and with HB3 was “inactive” throughout. Further, in the assay on P94_40, the Potency entry was “inactive”. Also, the activity, negative = inhibition in [2] (setting [3]) is 1.27%; in assay [2] (setting [4]), -5.49%.
Consider `C[C@H]1OC(OC2C(O)[C@@H](O)C(OC3C(O)[C@@H](O)C(O)O[C@@H]3CO)O[C@@H]2CO)[C@H](O)C(O)C1N[C@H]1C=C(CO)[C@@H](O)[C@H](O)C1O` (stereo partly drawn), for which the Potency entry (in [1]; in the assay with 3D7; with 7G8; in the assay with AS120; with ATS189; with CP185) was “inactive” in each case. Moreover, the Potency entry in the assay with CP191, in the assay on CP192, in the assay with CP194, with CP201, in the assay with CP203 and in the assay with CP237 was “inactive” in each case. In addition, the Potency result with CP238, with CP247, in the assay on CP286, with DFO2036, in the assay on DIV30 and in the assay on HB3 was “inactive” throughout. In addition, in the assay with P94_40, the Potency result is “inactive”. The activity, negative = inhibition in assay [2] (setting [3]) is -6.96%; in assay [2] (setting [4]) it was 11.4%.
With `COC1CC2CCC(C)[C@](O)(O2)C(=O)C(=O)N2CCCCC2C(=O)OC(C(C)CC2CCC(O)C(OC)C2)CC(=O)C(C)/C=C(/C)C(O)C(OC)C(=O)C(C)CC(C)C=CC=C/C=C\1C` (stereo partly drawn), the Potency result in [1] was “inactive”. The Potency in assay [2] (parasite line A) is 3550 nM (active); in assay [2] (parasite line B), 1410 nM (active); in the assay on 3D7, 2000 nM (active); in the assay with 7G8, 1000 nM (active); in the assay with AS120, 1120 nM (active); in the assay on ATS189, 3160 nM (active). The Potency in the assay with CP185 was 4470 nM (active); with CP191 it was 2510 nM (active); with CP192, 4780 nM (active); with CP194, 3380 nM (active); in the assay on CP201 it was 7570 nM (active); with CP203 it was 1690 nM (active). Besides, the Potency in the assay on CP237 is 2820 nM (active); in the assay with CP238 it was 3160 nM (active); in the assay on CP247, 3160 nM (active); in the assay on CP286, 4470 nM (active); in the assay with DFO2036 it was 1410 nM (active); in the assay on DIV30, 953 nM (active). Besides, the figures for the Potency in the assay on HB3 and with P94_40 were 2510 nM (active) and 1410 nM (active), respectively.
`CC(=O)N[C@H]1[C@H](O[C@@H]2c3ccc(c(Cl)c3)Oc3cc4cc(c3O[C@@H]3O[C@H](CO)[C@@H](O)[C@H](O)C3C)Oc3ccc(cc3Cl)C[C@H]3NC(=O)[C@@H](N)c5ccc(O)c(c5)Oc5cc(O)cc(c5)[C@H](NC3=O)C(=O)N[C@H]4C(=O)N[C@H]3C(=O)N[C@@H]2C(=O)N[C@@H](C(=O)O)c2cc(O)cc(O[C@H]4O[C@H](CO)[C@@H](O)C(O)[C@@H]4O)c2-c2cc3ccc2O)O[C@H](CO)[C@@H](O)[C@@H]1O` (stereo partly drawn): the Potency entry (in assay [1]; in the assay with 3D7; in the assay on 7G8; in the assay with AS120; in the assay on ATS189; with CP185) was “inactive” throughout. For the same molecule, the Potency result with CP191, in the assay on CP192, in the assay on CP194, in the assay with CP201, with CP203 and with CP237 was “inactive” throughout. Besides, the Potency entry in the assay on CP238, with CP247, in the assay with CP286, in the assay on DFO2036, in the assay on DIV30 and in the assay with HB3 was “inactive” each time. For the same molecule, the Potency entry in the assay on P94_40 was “inactive”. The activity, negative = inhibition was -7.42% in assay [2] (at 12.8 µM (top of the series), parasite line A) and 7.54% in assay [2] (at 12.8 µM (top of the series), parasite line B).

Source of the values: PubChem BioAssay (NCATS).
